High-throughput results: PubChem BioAssay, National Center for Advancing Translational Sciences (NCATS)
Hits are enriched below; roughly 3.2% of the tested compounds scored in any of these assays.
Tau filament bind: qHTS Assay for Tau Filament Binding; AID 596, 2007; recombinant tau filaments, thioflavin S fluorescence, 15 h; filaments grown with octadecylsulfate alongside compound; Potency, µM (titrated, usually from 57.1 µM), inactives show at the highest dose activity change, negative = inhibition; hit rate 2% among 71,000; Microtubule-associated protein tau (Homo sapiens), P10636;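 further: potency means the concentration at half of the fitted maximal effect; on the % scale 0 is the no-effect control and ±100 the full control effect; actives lower thioflavin S fluorescence by blocking filaments or displacing dye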
Target sequence (P10636 whole entry, looked up): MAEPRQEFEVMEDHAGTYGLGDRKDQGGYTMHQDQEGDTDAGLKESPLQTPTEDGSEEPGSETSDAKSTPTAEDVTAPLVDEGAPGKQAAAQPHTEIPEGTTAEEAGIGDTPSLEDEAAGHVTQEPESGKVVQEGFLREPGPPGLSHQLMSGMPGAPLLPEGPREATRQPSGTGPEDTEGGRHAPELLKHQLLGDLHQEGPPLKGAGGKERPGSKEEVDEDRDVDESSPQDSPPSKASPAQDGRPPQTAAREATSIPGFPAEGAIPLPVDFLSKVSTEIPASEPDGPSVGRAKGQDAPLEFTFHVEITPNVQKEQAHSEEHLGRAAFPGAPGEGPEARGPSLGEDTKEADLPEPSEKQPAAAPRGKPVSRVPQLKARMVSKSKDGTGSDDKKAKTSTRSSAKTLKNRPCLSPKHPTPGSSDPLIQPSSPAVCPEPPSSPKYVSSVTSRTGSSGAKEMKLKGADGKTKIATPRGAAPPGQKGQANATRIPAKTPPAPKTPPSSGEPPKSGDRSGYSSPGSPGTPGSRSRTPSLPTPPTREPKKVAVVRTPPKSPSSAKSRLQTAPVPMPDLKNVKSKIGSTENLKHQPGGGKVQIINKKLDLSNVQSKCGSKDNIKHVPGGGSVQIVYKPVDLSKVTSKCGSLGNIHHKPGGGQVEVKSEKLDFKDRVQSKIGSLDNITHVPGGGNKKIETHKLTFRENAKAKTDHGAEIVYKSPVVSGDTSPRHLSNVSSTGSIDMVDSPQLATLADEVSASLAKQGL
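Quantitative HTS: thioflavine S signal from ODS-induced tau filaments, excited at 450 nm, emission 510 nm. Conditions: 1 uM tau, 30 uM ODS, 15 h at 37 C, pH 7.4.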
p53ts 32C tox: qHTS Screen for Compounds that Selectively Target Cancer Cells with p53 Mutations: Cytotoxicity of p53ts Cells at the Permissive Temperature | H1299-p53A138V at 32C, ATP luminescence viability, 24 h | Potency, µM (doses to about 46.1 µM), inactives show top-dose activity change, negative = cytotoxicity, hits mostly cytotoxic | hit rate 0.93% among 130,000 | AID 924, 2007;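 further: potency means the concentration at half of the fitted maximal effect; 0% = DMSO and -100% = full killing by reference compound; nearly all actives have a fitted effect of over 55% in size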
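Cells: H1299 p53ts (A138V), 600/well, pre-incubated 16–30 h at 37C. Cpd up to 46 uM, 24 h, 32C. Readout: ATPlite luminescence, 20 min RT. Normalization: DMSO vs tamoxifen 100 uM. AC50 by Hill equation.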
DNA Pol III inh: qHTS Assay for Inhibitors of DNA Polymerase III Holoenzyme System; reconstituted DNA polymerase III holoenzyme replication, biochemical; hit rate 0.25% among 71,000; Potency, µM (top dose mostly 57.1 µM), without a hit: at the top dose activity change, negative = inhibition; further: potency means the concentration at half of the fitted maximal effect; on the % scale 0 is the no-effect control and ±100 the full control effect
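Reconstituted *E. coli* holoenzyme (0.35 nM Pol III, 1 nM beta, 154 nM SSB, 2 nM primase) was preincubated with compound for 15 min at RT. Synthesis on 1.4 nM ssM13Gori ran 35 min, then was stopped with PicoGreen/EDTA and read as dsDNA fluorescence.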
ERK AVP inh: qHTS Assay for Inhibitors of the ERK Signaling Pathway using a Homogeneous Screening Assay; HEK293-V1b, vasopressin-stimulated pERK AlphaScreen; Potency, µM (titrated, usually from 57.5 µM), inactives show at the highest dose activity, negative = inhibition, actives largely listed as inhibitors; hit rate 0.99% among 72,000; AID 995, 2007; further: potency means the concentration at half of the fitted maximal effect; on the % scale 0 is the no-effect control and ±100 the full control effect; nearly all actives have a fitted effect of over 55% in size
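qHTS, compounds titrated on V1b-expressing HEK293 cells. Preincubation 30 min at 37C, vasopressin 25 nM for 5 min, lysis 10 min, bead incubation 5 hr at room temperature.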
TsaE inh: qHTS Assay for Inhibitors of YjeE; hit rate 0.05% among 71,000; purified YjeE enzyme, qHTS inhibition assay; Potency, µM; tRNA threonylcarbamoyladenosine biosynthesis protein TsaE (Escherichia coli (strain …; AID 605, 2007
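Fluorescence polarization of a BODIPY Texas Red–ADP probe (2 uM) bound to purified YjeE (10 uM) was read after 15 min room-temperature incubation with compounds. Loss of polarization marks inhibitors; ADP serves as titrated control.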
p53ts 39C tox: qHTS Screen for Compounds that Selectively Target Cancer Cells with p53 Mutations: Cytotoxicity of p53ts Cells at the Nonpermissive Temperature. hit rate 1.5% among 130,000. H1299-p53A138V viability at 39C, ATP luminescence, 24 h. Potency, µM (series often up to 46.1 µM), inactives show at the top dose activity change, negative = cell killing, actives largely listed as cytotoxic. AID 902, 2007; further: potency means the concentration at half of the fitted maximal effect; on the % scale 0 is the no-effect control and ±100 the full control effect; nearly all actives have a fitted effect of over 55% in size
The depositor's hits bear a star; i = inactive; ? = inconclusive; · = no result given; [ ] = dose if it differs, or a comment. The call rests on the fitted dose curve; in most records, active means well fitted curve in the direction sought with a large enough effect; inconclusive means small, poorly fitted or top-dose-only effect, or another doubt; inactive means no such curve, though single readings can be large; an effect the other way counts as inactive or inconclusive.

SMILES	Tau filament bind	p53ts 32C tox	DNA Pol III inh	ERK AVP inh	TsaE inh	p53ts 39C tox
COc1cccc(NS(=O)(=O)c2ccc3[nH]c4c(c3c2)CCCCCC4)c1	·	14%	·	·	·	20µM*
Cn1c(-c2nc(-c3ccccc3)cs2)nc2ccccc21	·	?	·	-5%	·	?
CCC(=O)C1=C(c2ccc(Cl)cc2)N(C(=O)CC)n2c(C)nnc2S1	·	5%	·	·	·	55%
COc1ccccc1CNc1cc(-c2ccccc2C)ncn1	9%	?	-1%	-28%	i	-26%
COc1ccc(N(Cc2ccccc2)C(=O)c2nc(S(C)(=O)=O)ncc2Cl)cc1	·	7.9µM*	·	·	·	4µM*
CC(=O)C1=C(C)N=c2s/c(=C/c3ccc4c(c3)OCO4)c(=O)n2C1c1ccc(N(C)C)cc1 (stereo not given)	4µM*	8%	4%	-12%	i	-9%
Cc1ccc(Cn2c(SCC(=O)NCc3ccccc3)nc3ccsc3c2=O)cc1	·	0%	·	·	·	16µM*
O=C1CC(c2cccs2)Cc2nc(NCC3CCCO3)ncc21 (stereo not given)	3%	3%	1%	20µM*	i	-5%
COc1cc(C(=O)Nc2ccc(OCc3cc(=O)n4cccc(C)c4n3)cc2)cc(OC)c1OC	·	?	·	·	·	32µM*
Cc1ccc(-n2ncc(C(=O)NCCc3ccccc3)c2C2CCN(C(=O)OC(C)(C)C)CC2)c(C)c1	·	14%	·	·	·	7%
COc1ccc(-c2nc(CNS(=O)(=O)c3cccc(F)c3)cs2)cc1	·	2%	·	·	·	-13%
O=C(Cc1ccc(F)cc1)Nc1cccc(-c2nc3cccnc3s2)c1	·	3%	·	·	·	7%
O=S(=O)(/C=C/c1ccccc1)Nc1ccc(N2CCOCC2)cc1	25µM*	-3%	6%	-7%	i	10%
Cc1oc(-c2ccc3c(c2)OCCO3)cc1C(=O)NC(CCC(=O)O)C(=O)O (stereo not given)	5%	3%	-2%	-6%	i	-2%
COC(=O)c1ccc(C(NC(=O)OCc2ccccc2)/C(F)=C/[C@@H](C)C(=O)NCc2cc(F)cc(F)c2)cc1 (stereo not given in full)	i	6%	-2%	4%	i	-22%
CS(=O)(=O)Nc1cccc(-c2ccc3ncnc(NC4CC4)c3c2)c1	68%	-8%	-6%	?	i	4%
CC(=NC1CCCCC1)C1=C(O)c2ccccc2C1=O	16µM*	?	-2%	?	i	?
CCOC(=O)C1=C(CS(=O)(=O)c2ccc(F)cc2)NC(=O)NC1c1ccc(OCC)c(OC)c1 (stereo not given)	·	-22%	·	·	·	4%
Cc1cc(C)c(C#N)c(SCC(=O)Nc2ccccc2C#N)n1	·	?	·	·	·	10%
O=C(CN1C(=O)c2cccnc2Sc2ccccc21)Nc1cc(F)ccc1F	·	11%	·	·	·	-23%
COc1ccc(-c2nc3cnc(N4CCOCC4)nc3n(-c3ccccc3)c2=O)cc1	121%	1%	-5%	2%	i	0%
CCOC(=O)c1ccccc1NC(=O)c1ccc(NS(C)(=O)=O)cc1	-5%	2%	-3%	25µM*	i	-4%
Cc1ccc(C)c(N2CCN(CCCNC(=O)c3ccc4nc(N5CCC(C)CC5)sc4c3)CC2)c1	·	-6%	·	·	·	13µM*
Cc1ccc(CN2c3ccccc3S(=O)(=O)c3ccccc32)cc1	·	6%	·	·	·	?
CCN(CC)C(=O)Cn1c(SCC(=O)Nc2ccc(F)cc2)nc2ccccc21	·	-6%	·	·	·	-12%
SMILES	Tau filament bind	p53ts 32C tox	DNA Pol III inh	ERK AVP inh	TsaE inh	p53ts 39C tox
CCn1c(CN2CCCCC2)nc2cc(NC(=O)COc3ccccc3C(C)(C)C)ccc21	·	-9%	·	·	·	12%
COc1cc(COc2cc(N)c(Cl)cc2C(=O)CCC2CCN(CCNS(C)(=O)=O)CC2)cc(OC)c1	101%	32µM*	-6%	-9%	i	32µM*
CCNC(=O)c1cc2c(=O)n3cccc(C)c3nc2n(Cc2ccc(C)cc2)c1=N	1.6µM*	10%	-2%	3%	i	15%
COc1cccc2sc(NC(=O)c3ccc4c(c3)OCCO4)nc12	·	?	·	·	·	5µM*
Cc1ccc(C)c(-n2nnc(-c3nc(-c4ccc(Cl)cc4)no3)c2N)c1	·	8%	·	·	·	?
COC(=O)c1ccccc1NC(=O)c1ccc(F)cc1	?	-6%	-2%	12%	i	-21%
O=C1Nc2ccc(S(=O)(=O)N3CCOCC3)c3cccc1c23	-2%	2%	-4%	-10%	i	5%
O=C(Nc1ccc(N2CCCC2)c(Cl)c1)c1ccc(Br)o1	4µM*	-21%	0%[11.4 µM]	?	i	-17%
COc1ccc2[nH]cc(CCNc3ccnc(-c4cccc(C#N)c4)n3)c2c1	-22%	-8%	-3%	?	i	-16%
NC(=O)c1cc(N)ccc1N1CCCC1	16µM*	-4%	-10%	-14%	i	-9%
CCCc1nc2oc3cc(OC)ccc3c(=O)c2c(=O)n1Cc1ccco1	0%	16%	-7%	?	i	13%
OC1CN=C2CCCc3c2n(c2ccc(Cl)cc32)C1 (stereo not given)	7.9µM*	-2%	-4%	-11%	i	-14%
CCOC(=O)c1sc2nc(N3CCOCC3)c3c(c2c1N)CCC3	-1%	11%	6%	?	i	5%
COc1cccc(-n2c(C)nc3c(cnn3-c3ccc(C)c(C)c3)c2=O)c1	·	-10%	·	·	·	-13%
CC(=O)c1ccc(NC(=O)c2nc3ccccc3nc2N2CCCCC2)cc1	·	11%	·	·	·	-16%
COc1ccc(C)cc1NC(=O)C(Cc1ccccc1)NS(=O)(=O)c1ccc(Br)s1 (stereo not given)	·	?	·	·	·	13µM*
O=C(Nc1ccc2oc(-c3cc(Br)ccc3Cl)nc2c1)c1ccc2ccccc2c1	·	?	·	·	·	13µM*
N/C(=N\O)c1cn([C@@H]2O[C@@H](CO)[C@H](O)[C@@H]2O)c2ncnc(NO)c12	-4%[11.4 µM]	2µM*	-16%[11.4 µM]	5%[11.5 µM]	i	1µM*
O=C(c1cc2ccc3cccnc3c2[nH]1)N1CCCCC1	·	1.6µM*	·	·	·	0.63µM*
C=CCNc1nc(-c2cc3ccccc3o2)cs1	·	14µM*	·	·	·	?
Clc1ccc(C2=Nn3c(nnc3-c3n[nH]c4c3CCC4)SC2)cc1Cl	218%	48%	4%	?	i	13µM*
O=c1cnc2cnc(Oc3cccc(Cl)c3)nc2n1CCc1ccccc1	25µM*	-4%	-6%	-22%	i	0%
